Dicer processing – inhibitors of human Dicer processing of pre-microRNA; z-score at 25 µM; cat-ELCCA pre-miR-21 Dicer processing, chemiluminescence; stronger effect = higher value; Q9UPY3; actives 6% (n = 47,000); in the data active = z-score above about 3, passing the limit was not always enough;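 note: plate controls were vehicle for no effect and no enzyme for full effect; higher signal means more uncleaved substrate so more Dicer inhibition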
The depositor's hits bear a star. Only a selection was taken, and hits are over-represented in it overall.

What do the screens show for `O=C(Nc1nc2c(s1)Cc1ccccc1-2)c1ccc(F)c(Cl)c1`?
Dicer processing: 1.21

Results for CCCCSC1=C(C#N)C(=O)NC(c2ccc(C(=O)O)cc2)S1 (stereo not given) ?
Dicer processing: -1.35

How did Nc1nc(Nc2ccc(F)cc2)sc1C(=O)c1ccccc1 do in these assays?
Dicer processing: 4.25*

How did COc1ccc(-c2cc(OC(=O)c3ccccc3C)c3c(C)oc(C)c3c(=O)c2)cc1 do in these assays?
Dicer processing: 6.67*

Results for S=c1[nH]c2cc(Cl)cc(Cl)c2o1 ?
Dicer processing: -0.92

What do the screens show for `COc1ccc(Br)cc1CN1CCN(Cc2ccc3c(c2)OCO3)CC1`?
Dicer processing: 0.98

How did CCOC(=O)C(=CNc1sc(CC)cc1C(=O)OCC)C(=O)OCC do in these assays?
Dicer processing: -0.52

Results for COc1cccc(N2CCCn3c2nc2c3c(=O)n(CC(=O)O)c(=O)n2C)c1 ?
Dicer processing: 2.12

Results for CN1C(=O)CC(NCc2ccc3c(c2)OCO3)C1=O (stereo not given) ?
Dicer processing: -0.41

How did O=C(CN1C2=NCCN2c2ccccc21)c1ccc(F)cc1 do in these assays?
Dicer processing: -0.27

What do the screens show for `CCN(CC)CCCNc1ncnc2ccccc12`?
Dicer processing: -0.08

Results for CCc1oc(C(=O)O)cc1CN1CCCC1 ?
Dicer processing: -0.27

How did Cc1cc(C(=O)ONC(=O)c2ccco2)nn1-c1cc(Cl)ccc1Cl do in these assays?
Dicer processing: -0.66

Results for CCn1c2ccccc2c2nnc(SCC(=O)c3ccccc3)nc21 ?
Dicer processing: 1.58

What do the screens show for `CCc1ccccc1NC(c1ccccn1)c1ccc2cccnc2c1O` (stereo not given)?
Dicer processing: 7.98*

What do the screens show for `CCOC(=O)N1CCN(CC(O)COc2cc(C)cc(C)c2)CC1` (stereo not given)?
Dicer processing: 2.63

Results for CCCc1c(C(=O)OCC)cnn1-c1c(Cl)cc(Cl)cc1Cl ?
Dicer processing: -1.24

Results for Cc1nc(C)c(-c2csc(Nc3ccc(O)cc3C)n2)s1 ?
Dicer processing: 1.05

How did CSc1sc(C(=O)O)c(N)c1S(=O)(=O)C(C)C do in these assays?
Dicer processing: -1.32

What do the screens show for `Cn1c(-c2ccc(F)cc2)cnc1NCc1ccc(Br)cc1`?
Dicer processing: 3.7

How did O=C(O)Cn1c(=O)oc2ccccc21 do in these assays?
Dicer processing: 0.55

What do the screens show for `CN(C)c1ccnc2sc3c(N(CCO)CCO)ncnc3c12`?
Dicer processing: 3.28*

How did COc1ccc(-c2nc(=S)c3c(n2CCCN(C)C)CC(C)(C)OC3)cc1 do in these assays?
Dicer processing: 3.13*

What do the screens show for `Cc1cc(C)c2nc(C3C(=O)c4ccccc4C3=O)ccc2c1`?
Dicer processing: -1.17

What do the screens show for `COC(=O)c1ccc(CSc2ccccc2NC(=S)Nc2cccc(C(F)(F)F)c2)o1`?
Dicer processing: 4.37*

Results for COc1ccc(O)c(C2=NN3C(C2)c2ccccc2OC3c2ccc(OC)c(O)c2)c1 (stereo not given) ?
Dicer processing: 1

What do the screens show for `COCCCNC(=O)Cn1cnc2c1c(=O)n(C)c(=O)n2C`?
Dicer processing: 1.65

What do the screens show for `COc1ccc(/C(O)=C2\C(=O)C(=O)N(CCCn3ccnc3)C2c2ccc(OC)cc2)cc1` (stereo not given)?
Dicer processing: 2.82

What do the screens show for `O=c1c(N2CCOCC2)nnc2sc3ccccc3n12`?
Dicer processing: 4.29*

How did N#CCCN(Cc1ccncc1)C(=O)c1sc2ccccc2c1Cl do in these assays?
Dicer processing: -0.64

Results for CC1CCN(c2nc3ccccc3nc2SCC(=O)N2CCN(C3CCCC3)CC2)CC1 ?
Dicer processing: 1.96

Results for Cc1c(NS(=O)(=O)c2cn(C)cn2)c(=O)n(-c2ccccc2)n1C ?
Dicer processing: 5.97*

Results for CCOc1cccc2c1N(C(C)=O)C(C)(C)C(=S)C2=C1SC(C(=O)OC)=C(C(=O)OC)S1 ?
Dicer processing: 0.96

Results for O=c1[nH]c2c(cnn2-c2ccccc2)c(=O)n1-c1ccccc1 ?
Dicer processing: 2.18

How did CCOC(=O)C1=C(C)NC2=C(C(=O)CCC2)C1c1ccc(C(=O)OC)cc1 (stereo not given) do in these assays?
Dicer processing: -0.27

How did CCn1c(NCCCO)nc2c1c(=O)[nH]c(=O)n2C do in these assays?
Dicer processing: 0.94

How did Cn1c(=O)c(/C(N)=N/OC(=O)c2cccs2)cn(-c2ccccc2)c1=O do in these assays?
Dicer processing: -1.93

How did Cc1cccc2c1N(CC(C)C)C(=O)C2=O do in these assays?
Dicer processing: 1.76

How did O=c1oc2ccccc2c(O)c1-c1ccccc1 do in these assays?
Dicer processing: 9.15

What do the screens show for `Cn1c(-c2ccc(Cl)cc2)cnc1NCc1ccccc1F`?
Dicer processing: 3.23*

Results for Cc1ccc(N2C(=O)C3CN=NC3(C)C2=O)cc1 (stereo not given) ?
Dicer processing: 1.81

Results for CCCCCc1ccc(C(=O)NN)cc1 ?
Dicer processing: -0.57

How did Cc1ccc(-c2nc(=O)c3ccccc3o2)cc1 do in these assays?
Dicer processing: 1.55

How did Nc1cc(Cl)ccc1NC(=O)c1ccccc1N do in these assays?
Dicer processing: -3.37

How did CCCCn1c(NCc2ccccn2)nc2ccccc21 do in these assays?
Dicer processing: 1.16

What do the screens show for `Clc1ccc(-c2cc3ccccc3[nH]2)cc1`?
Dicer processing: 9.6

How did Cn1c(=O)c2c(nc(NCCCO)n2Cc2ccc(Br)cc2)n(C)c1=O do in these assays?
Dicer processing: 2.13

How did Cc1cc2nc(Nc3nc4ccccc4c(=O)[nH]3)nc(C)c2cc1C do in these assays?
Dicer processing: -1.14

How did Cc1cc(O)cc(C)c1NS(=O)(=O)c1ccccc1 do in these assays?
Dicer processing: 3.54*

How did O=C(O)CCSc1nc2ccccc2[nH]1 do in these assays?
Dicer processing: -1.64

How did COc1ccc(C(=O)/C=C/Sc2c(Cl)cccc2Cl)cc1 do in these assays?
Dicer processing: -1

What do the screens show for `O=C(Nc1cnc2sccn2c1=O)c1ccc(F)cc1`?
Dicer processing: -0.13

How did COc1ccc(OC)c(Sc2ccc([N+](=O)[O-])cc2)c1 do in these assays?
Dicer processing: 4.48*

Results for COc1ccc(-c2csc(Nc3cccnc3)n2)cc1 ?
Dicer processing: 2.82

Results for CCCN1C(=O)C(=O)c2ccccc21 ?
Dicer processing: -0.36

How did Cn1nc(C(C)(C)C)cc1NC(=O)Nc1ccc(OCc2ccccc2)cc1 do in these assays?
Dicer processing: 4.34*

How did COc1ccc(-c2nc(N(C)c3ccccc3)[nH]c(=O)c2C#N)cc1 do in these assays?
Dicer processing: -0.19

Results for Cn1ncc(C(=O)O/N=C(\c2ccccc2)c2ccccc2N)c1-n1cccc1 ?
Dicer processing: -0.59

Results for Cc1cccc(NC(=O)c2ccccc2)n1 ?
Dicer processing: 0.52

What do the screens show for `Cc1c(NS(=O)(=O)c2ccccc2)cc(Cl)c(O)c1C`?
Dicer processing: 2.15

What do the screens show for `O=C(O)/C=C/C(=O)NCc1ccc(F)cc1`?
Dicer processing: -0.86

How did COC(=O)c1ccc([C@@H]2Nc3ccc(C(=O)O)cc3[C@@H]3C=CC[C@@H]32)cc1 do in these assays?
Dicer processing: 1.03

Results for COc1ccc(C2CC(=O)C3=C(C2)NC(C)=C(C(=O)OC2CCCC2)C3c2cccc(O)c2)cc1 (stereo not given) ?
Dicer processing: 0.15

Screening data deposited in PubChem by Center for Chemical Genomics, University of Michigan.
